Bioassay records: PubChem BioAssay, National Center for Advancing Translational Sciences (NCATS)
FLuc modulator – counter-screen for miR-21 project: firefly luciferase inhibitors or activators | P08659 | purified FLuc, Km substrates, luminescence inhibition | Potency, µM (titrated, usually from 57.5 µM), inactives show at the highest dose activity change, negative = inhibition, actives largely listed as inhibitors | hit rate 6.9% among 360,000 | AID 588342;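 further: plate controls were vehicle for no effect and reference inhibitor for full effect; nearly all actives have a fitted effect of over 55% in size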
Target sequence (P08659 whole entry, looked up): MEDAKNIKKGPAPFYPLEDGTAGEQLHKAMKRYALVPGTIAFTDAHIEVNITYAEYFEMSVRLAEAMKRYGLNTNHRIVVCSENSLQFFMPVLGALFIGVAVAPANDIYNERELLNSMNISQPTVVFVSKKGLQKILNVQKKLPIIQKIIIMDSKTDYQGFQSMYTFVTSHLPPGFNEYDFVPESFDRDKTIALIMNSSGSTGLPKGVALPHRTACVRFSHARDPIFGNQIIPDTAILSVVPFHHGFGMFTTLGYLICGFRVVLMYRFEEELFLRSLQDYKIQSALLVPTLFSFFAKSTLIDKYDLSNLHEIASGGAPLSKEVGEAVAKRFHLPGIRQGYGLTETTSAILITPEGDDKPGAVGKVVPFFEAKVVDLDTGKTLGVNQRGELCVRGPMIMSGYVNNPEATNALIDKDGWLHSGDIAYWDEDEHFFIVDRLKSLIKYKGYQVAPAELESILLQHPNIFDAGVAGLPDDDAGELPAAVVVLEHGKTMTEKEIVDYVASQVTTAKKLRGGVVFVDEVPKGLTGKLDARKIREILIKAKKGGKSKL
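Purified P. pyralis luciferase, 10 nM final, with Km-level 10 uM D-luciferin and 10 uM ATP in 50 mM Tris acetate pH 7.5, 10 mM Mg acetate, 0.01% Tween-20, 0.05% BSA; 6-point qHTS titration about 60 µM downward; luminescence read.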
ELG1 genotox – inducers of genotoxicity in HEK293T ELG1-luciferase cells; HEK293T ELG1-luciferase reporter, luminescence, 16 h; Potency, µM (top dose mostly 46 µM), without a hit: at the highest dose activity change, positive = activation, most hits filed as activators; hit rate 1.3% among 330,000; AID 504466; further: % of control where 0% means no effect; nearly all actives have a fitted effect of over 60% in size
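Reporter readout depends on ELG1 protein level, which increases with genetic stress. After 16 hr compound exposure at 37 °C, luciferase activity was quantified using ONE-Glo.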
Rab9 promoter act – Rab9 promoter activation; Potency, µM (series often up to 9.22 µM), without a hit: top-dose activation, negative = inhibition, usual class: activators; hit rate 2.8% among 320,000; Huh7 Rab9 promoter-luciferase reporter, luminescence, 24 h; further: % of control where 0% means no effect; nearly all actives have a fitted effect of over 60% in size
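Cells were plated at 1500 per well in reduced-serum medium with 10% FBS and left 2 h. Compound in DMSO was then added for 24 h at 37 °C. Reporter signal was read by luminescence after 10 min with luciferase detection reagent.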
SMN2 splice up – enhancers of SMN2 splice variant expression. Potency, µM (highest dose often 46.1 µM), for the others: top-dose activity change, positive = activation, actives largely listed as activators. hit rate 2.8% among 210,000. AID 1458. HEK293 SMN2-luciferase splicing reporter, luminescence, 30-36 h; further: % of control where 0% means no effect; nearly all actives have a fitted effect of over 55% in size
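HEK293 cells carry an SMN2 minigene-luciferase reporter in which exon 7 inclusion puts luciferase in frame. Cells were seeded at 2000 cells/well, attached for 10-12 hours, then exposed to compounds for 30-36 hours at 37C before ONE-Glo luminescence.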
NPC1 prom act – activates the NPC1 promoter; Potency, µM (doses to about 9.22 µM), without a hit: at the highest dose activation, hits mostly activators; Huh7 NPC1 promoter luciferase reporter, 24 h; hit rate 2.4% among 320,000; AID 485313; further: % of control where 0% means no effect; nearly all actives have a fitted effect of over 60% in size
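Luciferase expression driven by the NPC1 promoter was measured in stably transfected Huh7 cells after a 24 h compound incubation, using a luciferase reagent and a luminescence read.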
Numbers without * were called inactive; ? = inconclusive; / = no result given; [ ] = another dose, or the depositor's remark. An excerpt weighted towards active compounds, which were near 7.5% of everything screened. The call rests on the fitted dose curve; in most records, active means well fitted curve in the direction sought with a large enough effect; inconclusive means small, poorly fitted or top-dose-only effect, or another doubt; inactive means no such curve, though single readings can be large; an effect the other way counts as inactive or inconclusive. Potency means the concentration at half of the fitted maximal effect.

SMILES	FLuc modulator	ELG1 genotox	Rab9 promoter act	SMN2 splice up	NPC1 prom act
CC(=O)c1cccc(NC(=O)NCc2cccs2)c1	?	-3%	-6%	7%	0%
O=S1(=O)CC/C(=N\Nc2ccccc2)c2ccsc21	?	7%	-1%	-11%	1%
COc1ccc(C(=O)Nc2nnc(SCc3cc(=O)c4cccc(F)c4[nH]3)s2)cc1	21µM*	/	/	/	/
CC1(C)Oc2ccc(NC(=O)c3ccco3)cc2O1	6µM*	?	2.5µM*	13µM*	1µM*
Cc1ccc(NC(=O)CSc2nnc(NC(=O)C3CC3)s2)cc1	0%	?	4%	/	1%
O=C(CSc1nc(-c2ccc(F)cc2)[nH]c1-c1ccc(F)cc1)Nc1ccc2c(c1)OCCO2	?	/	/	-1%	/
COCCN(CCOC)c1nc(C)nc2c1nc(-c1ccccc1)n2CCCN(C)C	/	/	/	-4%	/
COc1ccc(CCNC(=O)CCOc2ccc(C)cc2)cc1OC	5%	3%	0%	/	-8%
O=[N+]([O-])c1sccc1CS(=O)(=O)c1ccccc1	-1%	-3%	2%	/	-1%
O=C1OC[C@H](Cc2ccc3c(c2)OCO3)/C1=C\c1ccc2c(c1)OCO2	-1%	23%	-11%	/	-4%
Cc1c(C(=O)NCC2CCCO2)oc2ccc3c(c12)C(=O)CC(C)(C)O3 (centres undefined)	2.7µM*	?	2.5µM*	/	?
COc1ccc(/C=C/C(=O)O/N=C(\N)c2ccccc2)cc1OC	17µM*	?	?	?	?
N#C/C(C(=O)c1ccccc1)=C1/CCCCCN1	21µM*	?	2.5µM*	?	?
CN(C)c1ccc(/C=N/Nc2cccc(C(=O)O)c2)cc1	0.076µM*	?	10µM*	/	?
COc1ccccc1-c1ccc(NC2CCCC2)nn1	13µM*	?	?	11µM*	26%
CC1CC(C)CN(c2ncnc3c2cnn3-c2ccc(Cl)cc2)C1 (centres undefined)	2.1µM*	?	0.71µM*	-81%	2µM*
O=C(/C=C/c1ccccc1Cl)OCC(=O)N1CCCC1	/	1%	/	/	/
Cc1cc(C=C2C(=O)c3ccccc3C2=O)c(C)n1-c1cccc(C(=O)O)c1	4.8µM*	26%	2.5µM*	-26%	29%
COCc1c(C(=O)OCC(=O)N2c3ccccc3CC2C)oc2ccccc12 (centres undefined)	-1%	1%	-2%	11%	-30%
COC(=O)c1ccc2c(=O)n(-c3ccccc3F)c(=S)[nH]c2c1	-9%	-2%	16%	-55%	-3%
CCCCc1nnc(NC(=O)CCSc2ccccc2)s1	0%	-1%	0%	-14%	4%
CCC(C)/C(C)=N/NC(=O)c1ccc(COc2ccc(Cl)c(C)c2)cc1 (centres undefined)	?	5%	9%	?	10%
O=C(NNC1CC(=O)N(c2ccccc2)C1=O)c1ccccc1Cl (centres undefined)	0%	4%	-1%	/	2%
Cc1ccc(-c2cc(C(=O)Nc3ccccn3)c3ccccc3n2)o1	11µM*	-12%	3%	3%	-1%
O=C(Nc1ccccc1)Nc1sccc1-c1nc2ccccc2s1	15µM*	-1%	-3%	/	10%
SMILES	FLuc modulator	ELG1 genotox	Rab9 promoter act	SMN2 splice up	NPC1 prom act
CCOC(=O)c1ccccc1NC(=O)CSc1nnc(Cc2cccn2C)n1-c1ccc(F)cc1	1%	-4%	3.2µM*	-15%	1%
Cc1c(NC(=O)C(C)OC(=O)/C=C/c2ccc(OC(F)F)cc2)c(=O)n(-c2ccccc2)n1C (centres undefined)	-7%	1%	1%	/	-2%
CNC(=O)c1c(NC(=O)C2=COCCO2)sc2c1CCN(C(=O)OC)C2	-9%	0%	-9%	/	-3%
CCc1ccc(NC(=O)CSc2nc(NS(=O)(=O)c3ccccc3)cc(=O)[nH]2)cc1	-8%	5%	-3%	-15%	-3%
Cc1ccc2oc(-c3ccc(NC(=O)c4cccnc4)cc3)nc2c1	6µM*	?	2.2µM*	2µM*	2.5µM*
CC(C)(C)c1ccc(C(=O)Nc2ccc(F)cc2)s1	1.2µM*	2.9µM*	0.63µM*	/	0.71µM*
CN(C)c1ccc(C#Cc2ccc3cc(CCCO)oc(=O)c3c2)cc1	1.7µM*	?	1%	/	2.8µM*
CC(CCc1ccccc1)NC(=O)COC(=O)C12CC3CC(CC(Br)(C3)C1)C2 (centres undefined)	8%	1%	4%	13%	-1%
O=C(NCCc1ccccc1)C(=O)NCC(c1cccnc1)N1CCN(c2ccccc2F)CC1 (centres undefined)	-6%	/	/	/	/
Cc1ccc(C(=O)Nc2nc(=O)n(C(=O)c3ccccc3Cl)s2)cc1	5.4µM*	?	3.2µM*	?	?
COC(=O)c1ccc(CSc2nc3sc(C(=O)O)c(C)c3c(=O)[nH]2)cc1	?	1%	0%	-8%	0%
C/C(=N\NC(=O)c1ccccc1F)c1ccc(C#N)cc1	?	?	4µM*	?	?
COc1ccccc1C(=O)Oc1ccc(C(C)(C)C)cc1	6µM*	4%	4%	-30%	-1%
Cc1ccc(S(=O)(=O)c2nnn3c2nc(N(C)Cc2ccccc2)c2cc(Cl)ccc23)cc1C	-1%	/	/	4%	/
CN=c1scc(-c2ccc(OC)cc2)n1/N=C(\C)c1cccnc1	12µM*	-2%	1%	-21%	14%
Cc1ccc(OCC(=O)NCC(=O)Nc2ccc(F)cc2)c([N+](=O)[O-])n1	6%	-3%	1%	0%	-4%
Cc1ccc(S[C@@H](CCN2CC[C@H](C(C)(C)C)CCC2=O)c2ccccc2)cc1	-10%	-3%	-6%	/	0%
CCN1CCN(Cc2ccc(NC(=O)c3cc(NC(=O)c4cnn(-c5ccccc5)c4N)cc(OC)c3)cc2C(F)(F)F)CC1	17µM*	-5%	0%	/	-1%
N/C(=N\c1nc2ccccc2o1)NC(=O)c1ccccc1	?	8.2µM*	?	13%	4µM*
O=C(CSc1nnc(-c2ccccn2)o1)Nc1ccccc1C(F)(F)F	-1%	?	?	/	?
Cc1nc(SC(C)C(=O)Nc2ccccc2Cl)cc(-c2ccccc2)n1 (centres undefined)	-3%	/	/	/	/
O=C(CSc1nnc(-c2ccc(F)cc2)o1)c1ccc2c(c1)OCCO2	-15%[2.3 µM]	2%	-1%	3%	0%
Cc1cnc(NC(=O)CCCNC(=O)c2ccc(Cl)cc2)s1	8.5µM*	?	?	/	26%
CCOC(=O)c1nn(-c2ccc3c(c2)OCO3)cc1O	12µM*	?	?	?	3.2µM*
Cn1c(SCC(=O)Nc2ccc(N3CCOCC3)cc2)nnc1-c1ccccc1	17µM*	8%	4%	41%	2%
Clc1ccc(OCc2nnc(-c3ccccc3Br)o2)c(Cl)c1	6µM*	?	4µM*	?	3.2µM*
Cc1sc(NC(=O)C2CCCCC2)c(C#N)c1-c1ccccc1	6.7µM*	?	4µM*	?	?
COc1ccc(-c2nc(-c3ccc(Br)o3)no2)cc1OC	?	21µM*	3.2µM*	14µM*	?
